From the supplement of paper PMC9402605
± gives the standard deviation of the averaged measurements.

These molecules were tested on Caenorhabditis elegans N2 (assay: egg-laying rate relative to DMSO control (serotonin + nicotine background) (fraction of control); higher = more egg-laying). Settings: background: 12.3 mM serotonin + 7.7 mM nicotine; 60 µM; 1 h.
Experimental: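 About 20 young-adult wild-type C. elegans (N2) per well in 96-well plates were exposed to 60 uM compound for 1 h at room temperature, either in M9 buffer (to find stimulators) or in 12.3 mM serotonin + 7.7 mM nicotine (NS, to find inhibitors). Eggs per worm per hour were counted by automated imaging and normalised to the mean of proximal DMSO control wells. Values average the primary screen and two retests of the worm-active (wactive) Egl modulators.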

SMILES | egg-laying rate
CCOc1ccc(/C=C/[N+](=O)[O-])cc1 [wact-385] | 0.313 ± 0.11
